# High-throughput results deposited in PubChem BioAssay by several laboratories.
# Only some compounds are listed: those with a hit (about 1.9% of all), similar ones and a draw of the others.
# dFosB act: enhances mouse delta FosB homodimer DNA binding. purified delta FosB, TAMRA-CDK5 oligo fluorescence polarization; percent of positive-control signal above neutral wells. P13346. 340,000 tested, 0.99% active. AID 493131. activation, % at 25 µM;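 active means mean activation above about 17%, with every replicate also reaching it, limit read from the data, passing the limit was not always enough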
# Vif imaging: blocks HIV Vif function; HEK293T cells, Vif self-association by quenched fluorescence, imaging, 24 h; 340,000 tested, 0.35% active; inhibition, % at 7.49 µM; in the data active means inhibition above about 50%, passing the limit was not always enough
# Neddyl block: cullin neddylation inhibition; AID 651699; TR-FRET cullin neddylation, biochemical; 360,000 tested, 0.58% active; inhibition, % at 25 µM; in the data active means inhibition above about 36%
# Target sequence (P61081 whole entry, looked up): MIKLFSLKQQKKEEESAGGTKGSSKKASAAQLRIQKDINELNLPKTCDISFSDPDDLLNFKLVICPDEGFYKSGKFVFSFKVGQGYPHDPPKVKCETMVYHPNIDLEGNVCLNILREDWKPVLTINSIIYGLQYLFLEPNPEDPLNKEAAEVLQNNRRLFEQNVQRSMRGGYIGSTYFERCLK
# Target sequence (Q13564 whole entry, looked up): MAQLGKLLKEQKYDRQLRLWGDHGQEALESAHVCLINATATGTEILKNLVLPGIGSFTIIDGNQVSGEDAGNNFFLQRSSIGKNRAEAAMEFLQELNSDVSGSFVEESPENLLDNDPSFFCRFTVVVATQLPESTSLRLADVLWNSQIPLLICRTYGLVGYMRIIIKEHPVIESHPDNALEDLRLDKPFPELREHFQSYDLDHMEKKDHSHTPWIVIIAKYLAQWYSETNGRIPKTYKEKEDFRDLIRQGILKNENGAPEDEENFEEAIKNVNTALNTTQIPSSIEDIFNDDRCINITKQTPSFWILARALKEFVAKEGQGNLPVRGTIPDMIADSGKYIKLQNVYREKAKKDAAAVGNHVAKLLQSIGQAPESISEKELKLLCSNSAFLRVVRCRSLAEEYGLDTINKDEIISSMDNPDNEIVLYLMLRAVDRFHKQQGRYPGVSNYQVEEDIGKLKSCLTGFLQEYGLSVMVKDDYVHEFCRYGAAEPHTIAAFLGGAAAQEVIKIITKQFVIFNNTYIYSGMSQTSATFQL
# Bfl-1 A1 inh: inhibitors of the anti-apoptotic protein A1, read as caspase activation. MEF A1-2A-BIM cells, Caspase-Glo 3/7 luminescence, 3 h; percent of clofoctol response, vehicle zero. caspase activation, % (no concentration beside the values). 330,000 tested, 0.066% active. AID 2462;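 active means over half of replicate activation scores above 10%, or exactly half above 10 with the replicate mean above 10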
# INS-1E GSIS act: primary screen for activators of insulin secretion dependent on glucose, INS-1E cells, GLuc reporter luminescence | 370,000 tested, 0.61% active | activation, % at 16.6 µM | INS-1E GLuc reporter insulin secretion, 2-3 h;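 active means lowest replicate activation of at least 40%, so every replicate reaches that level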;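 further: 0% = median of neutral control wells and 100% = median of IBMX positive control wells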
# Active calls of the source: *; u = inconclusive; x = no result shown.
SMILES,dFosB act,Vif imaging,Neddyl block,Bfl-1 A1 inh,INS-1E GSIS act
O=C(c1cc(-c2ccccc2O)on1)N1CCOCC1,-8,-5,7,-2,-2
COc1ccc(Nc2ccc(OC)cc2)cc1,x,3,-21,-1,4
Cc1ccccc1/C=N/NC(=O)c1cccnc1,3,0,-8,u,-4
C[C@@H]1CN([C@@H](C)CO)C(=O)c2cc(-c3ccc(F)cc3)cnc2O[C@H]1CN(C)CC1CCCCC1,x,x,x,x,15
CCOC(=O)c1c(NC(=O)c2ccoc2C)sc(C(=O)N(C)C)c1C,-21,1,-4,1,47*
COc1ccc2c3c(n(C)c2c1)[C@H](CO)NCC31CCN(Cc2ccc(F)cc2)CC1,x,x,x,x,23
COC(=O)c1ccc(C(=O)OC)c(NC(=O)COC(=O)C23CC4CC(CC(O)(C4)C2)C3)c1,-19,52*,6,0,-18
O=C(NCCc1ccccc1)[C@H]1[C@H](CO)[C@H]2Cn3c(cccc3=O)[C@@H]1N2CC1CC1,x,x,x,x,19
CSc1nc(N2CCOCC2)c2c(c1C#N)CC(C)(C)OC2,-5,2,-48,0,29
COc1ccc(-c2sc3cc4c(cc3c2C#CC2(N)CCCCC2)OCO4)cc1,67*,-1,21,1,x
C[C@@H]1CCCCO[C@H](CN(C)Cc2ccc(Cl)c(Cl)c2)[C@@H](C)CN([C@H](C)CO)C(=O)c2cc(NS(C)(=O)=O)ccc2O1,x,x,x,x,-19
CC1(C)Oc2ccc(C(=O)N/N=C/c3ccc(O)cc3)cc2NC1=O,4,109*,13,-1,21
Cc1ccc(NC(=O)c2nc[nH]c2C(=O)Nc2ccccc2F)cc1,x,90*,25,x,3
COc1ccc2[nH]c(CN3CCN(C(C)C)C(CCO)C3)c(C)c2c1 (stereo unspecified),-4,64*,18,1,20
CCN1C/C(=C\c2cccc([N+](=O)[O-])c2)C(=O)/C(=C/c2cccc([N+](=O)[O-])c2)C1,-10,70*,-21,x,18
CCN(Cc1ccccc1)S(=O)(=O)c1ccc(C(=O)Nc2nnc(C)o2)cc1,-9,-4,8,0,54*
CCN(CC)c1ccc2cc(-c3nnc(-c4ccccc4)o3)c(=O)oc2c1,-2,179*,-180,-2,-17
Nc1ncnc(NC2CCS(=O)(=O)C2)c1[N+](=O)[O-] (stereo unspecified),-3,-4,-24,0,65*
CCC(CC)C(=O)NCCc1ccc(S(N)(=O)=O)cc1,3,68*,8,0,x
CN1C(=O)c2cc(NC(=O)c3cccs3)ccc2OC[C@H]2O[C@H](CC(=O)NCC3CC3)CC[C@@H]21,x,x,x,x,4
COc1ccc(OC)c2sc(N(CCCN(C)C)C(=O)CCS(=O)(=O)c3ccccc3)nc12,-4,8,8,u,31
Oc1[nH]c2ccccc2c1N=Nc1ccc(F)cc1,-1,-2,0,-6,x
CCOC(=O)c1c(-c2ccccc2)nnn1-c1nc(OCC)nc(N2CCCCC2)n1,-22,-14,3,-1,x
